An excerpt weighted towards active compounds, which were near 12% of everything screened.
G9a block: G9a (human) methyltransferase inhibition. Potency, µM (titrated, usually from 102 µM), without a hit: at the top dose activity, negative = inhibition, actives largely listed as inhibitors. Q96KQ7. G9a H3K9 monomethylation, AlphaScreen, 2 h. actives 8.8% (n = 350,000). AID 504332; also: % is scaled to controls: 0 for no effect and ±100 for the full control effect; nearly all actives have a fitted effect of over 75% in size
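G9a (20 nM) was preincubated 15 min with compound, then reacted 2 h at room temperature with 500 nM biotin-H3K9 peptide and 20 µM SAM. Monomethyl-H3K9 detected by AlphaScreen using anti-H3K9me1 antibody.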
HP1b chromo inh: blocks HP1-beta chromodomain binding to methylated histone tails; P83916; AlphaScreen HP1-beta / biotin-H3K9me3 peptide binding; Potency, µM (series often up to 114 µM), for inactives: at the top dose activity change, negative = inhibition, usual class: inhibitors; actives 0.56% (n = 390,000); also: nearly all actives have a fitted effect of over 70% in size
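HP1-beta protein (50 nM final) preincubated 30 min at room temperature with biotinylated H3(1-18)K9me3 peptide (50 nM) in PBS pH 7.4, 0.01% Tween-20, then compound added for 30 min. AlphaScreen streptavidin donor/nickel chelate acceptor beads (10 ug/mL final), 30 min dark, luminescence read.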
JMJD2A Tudor: blocks the human JMJD2A Tudor domain; AlphaScreen JMJD2A-Tudor / H3K4me3 peptide binding; O75164; Potency, µM (titrated, usually from 114 µM), for inactives: top-dose activity change, negative = inhibition, actives largely listed as inhibitors; actives 4.4% (n = 390,000); also: % is scaled to controls: 0 for no effect and ±100 for the full control effect; nearly all actives have a fitted effect of over 50% in size
PLK1 PBD block: inhibitors of human PLK1 polo-box domain binding. P53350. Plk1 PBD binding of FITC phosphopeptide, fluorescence polarization. Potency, µM, inactives show max response, negative = inhibition, usual class: inhibitors. actives 2.8% (n = 360,000); also: series mostly up to about 57 µM; % is scaled to controls: 0 for no effect and ±100 for the full control effect; nearly all actives have a fitted effect of over 65% in size
Sfp PPTase inh: Sfp phosphopantetheinyl transferase inhibition; Q9F4F7; Biochemical Sfp PPTase activity, qHTS; Potency, µM, without a hit: largest response in the series, negative = inhibition, most hits filed as inhibitors; actives 3.5% (n = 310,000);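 also: the enzyme is Sfp with the accession as filed and its product quenches rhodamine fluorescence; 0% = enzyme reaction without inhibitor and -100% = no enzyme wells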
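Reaction rates are the 30-min fluorescence difference (ex 525, em 598 nm) in wells containing 15 nM Sfp, 5 uM rhodamine-CoA and 12.5 uM BHQ-2-YbbR at pH 7.6 with 10 mM MgCl2.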
BAZ2B inh: BAZ2B (human) inhibition; Q9UIF8; AlphaScreen BAZ2B-H3K14Ac peptide displacement; Potency, µM (series often up to 114 µM), inactives show at the highest dose activity change, negative = inhibition, most hits filed as inhibitors; actives 4.4% (n = 360,000); AID 504333; also: % is scaled to controls: 0 for no effect and ±100 for the full control effect; nearly all actives have a fitted effect of over 60% in size
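BAZ2B (50 nM) with biotin-H3(5-23)K14Ac peptide (50 nM) in PBS pH 7.4, 0.01% Tween-20, preformed 30 min, then compound 30 min at room temperature; top concentration 110uM. AlphaScreen streptavidin donor/nickel chelate acceptor beads (10 ug/mL final), 20 min dark, signal read.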
* marks the source's active call; other numbers are inactive results; ? = inconclusive; nt = not tested or not shown; ! = not active in a repeat; [ ] = another dose, or the depositor's remark. Calls follow the shape of the dose curve; as a rule, active = well fitted curve in the direction sought with a large enough effect; inconclusive = small, poorly fitted or top-dose-only effect, or another doubt; inactive = no such curve, though single readings can be large; an effect the other way counts as inactive or inconclusive. Potency is read from the fitted curve at half-maximal effect.

SMILES	G9a block	HP1b chromo inh	JMJD2A Tudor	PLK1 PBD block	Sfp PPTase inh	BAZ2B inh
COc1ccc(OC)c(CN2CCN(C(=O)c3ccco3)CC2)c1	18µM*	?	0.79µM*	-6%	-29%	?
CC1=CC(c2ccccc2)n2nc(N3C(=O)CCC3=O)nc2N1 (centres undefined)	20µM*	35%	79µM*	-3%	-8%	?
COc1ccccc1C(c1nnnn1CCc1ccccc1)N1CCN(c2ccccc2)CC1 (centres undefined)	?	-1%	-14%	3%	6%	-29%
Cn1c(SCC(=O)O)nnc1-c1ccc(NC(=O)c2ccc(Cl)c(Cl)c2)cc1	50µM*	24%	-8%	-18%	12%	-1%
O=C(COC(=O)C1CC(=O)N(Cc2ccco2)C1)Nc1ccccc1[N+](=O)[O-] (centres undefined)	-43%	-9%	-20%	-7%	nt	-4%
CC1(C)CC(=O)C=C(C#CC2(O)CCCCC2)C1	nt	nt	nt	-1%	nt	nt
Cc1nn(-c2ccccc2)c2nc(=O)n(-c3ccccc3)cc12	11%[59 µM]	?	?	3µM*	4%	3%
C[C@@H]1C(=O)N(S(=O)(=O)c2ccccc2[N+](=O)[O-])[C@H]1c1ccc(-c2ccccc2)cc1	nt	-5%	-19%	nt	16%	nt
COc1ccc(N2C(=O)CC(N(CCc3ccccc3)C(=O)c3ccccc3)C2=O)cc1 (centres undefined)	?	9%	-5%	-12%	11%	17%
CCCCNc1nc(Nc2ccc(C)c(Cl)c2)c2cnn(C)c2n1	-8%[0.501 µM]	33%	-26%	4%	12%	-12%
Cc1cc(C)cc(OCC(=O)Nc2cccc(-c3nc4ncccc4o3)c2)c1	-8%	47%	-8%	5%	?	-3%
O=[N+]([O-])c1ccc(C2=Nn3c(Cn4nnc5ccccc54)nnc3SC2)cc1	nt	?	56µM*	5.3µM*	20µM*	-37%
COc1ccc(N2CCN(C(=O)c3cccc(NS(=O)(=O)c4cccc(F)c4)c3)CC2)cc1	nt	12%	-30%	3%	19%	40µM*
CN1CCC(N(C)C(=S)NC(=O)C23CC4CC(CC(C4)C2)C3)CC1	40µM*	-11%	-4%	-26%	-11%	10%
Cc1nc2nc(SCC(=O)NCCc3ccc(Cl)cc3)nn2c(C)c1Cc1ccccc1Cl	-30%[59 µM]	17%	-29%	nt	nt	-8%
Cc1sc2ncnc(N3CCCCC3)c2c1C	35%[12.7 µM]	35%	11%	-4%	12%	7%
COCC(=O)Nc1nc(-c2ccc(-c3ccccc3)cc2)cs1	?	64%	-15%	-18%	16%	-14%
CC(C)(C)c1ccc(C(=O)N/C(=C\c2ccco2)C(=O)O)cc1	?	49%	-3%	-11%	-9%	-34%
Cc1cc(C)cc(C(=O)NC(CC(N)=O)c2ccc(NC3CCCCCCCCCCC3)c([N+](=O)[O-])c2)c1 (centres undefined)	45µM*	-3%	?	0%	-9%	?
COc1cc2nc(NCc3ccccc3)n3nc(-c4ccccc4)nc3c2cc1OC	0%[59 µM]	42%	-15%	nt	nt	-2%
O=S(=O)(c1ccccc1)N1CCN(Cc2cccc(Br)c2)CC1	nt	?	28µM*	2%	nt	nt
CC1CC(C)CN(C(=O)c2ccc3c(c2NCCO)C(=O)c2ccccc2C3=O)C1 (centres undefined)	28µM*	45µM*	14µM*	-21%	-20%	?
FC(F)(F)c1ccccc1C1=CC(c2ccccc2)n2ncnc2N1 (centres undefined)	nt	50%	-19%	-7%	nt	nt
Cc1ccc(S(=O)(=O)N2[C@@H](c3ccc(Cl)c(Cl)c3)C(C(=O)O)=C[C@H]2CC2CCCC2)cc1	nt	12%	89µM*	21µM*	nt	nt
CSc1cc(-c2ccccc2)[nH]c(=O)c1C#N	-47%	63%	0%	-15%	25%	-22%
SMILES	G9a block	HP1b chromo inh	JMJD2A Tudor	PLK1 PBD block	Sfp PPTase inh	BAZ2B inh
O=C(O)/C=C/c1cn(-c2ccccc2)nc1-c1ccc(-c2ccc([N+](=O)[O-])cc2)o1	50µM*	?	45µM*	?	25µM*	50µM*
CCC(C)(C)n1nnnc1C(c1cc2cc3c(cc2[nH]c1=O)OCO3)N1CCCCC1 (centres undefined)	9%[12.7 µM]	11%	-8%	-9%	13%	-19%
COc1ccc(NS(=O)(=O)c2ccc(NC(C)=O)cc2)c(OC)c1	-9%	-16%	?	24µM*	3%	0%
COc1ccc(CNc2ncc(-c3ccc(F)cc3)n2C)c2ccccc12	10µM*	?	20µM*	7%	-22%	50µM*
OCCCc1nc2n(n1)C(c1ccccc1)C=C(c1ccc(F)cc1)N2 (centres undefined)	?	50%	-11%	-8%	-5%	-16%
O=C(CSc1n[nH]c(-c2ccccc2)n1)NC(=O)NCc1ccco1	50µM*	9%	-35%	-9%	-8%	?
S=c1[nH]nc(COc2ccccc2)n1/N=C/C(Cl)=C/c1ccccc1	10%[0.501 µM]	?	?	24µM*	56µM*	?
COC(=O)c1cccc(NC(=O)/C(=C\c2ccco2)NC(=O)c2ccco2)c1	nt	nt	nt	-2%	nt	nt
CCCCc1nn2c(=O)cc(COC(=O)c3ccccc3NC(=O)c3cccc(C)c3)nc2s1	15%[59 µM]	7%	-12%	nt	nt	-1%
CCN1/C(=C2\C(=O)N(C)C(=S)N2C)C=Cc2cc(OC)ccc21	7.9µM*	?	?	-10%	50µM*	56µM*
Cc1ccccc1NC(=O)CSc1nnc(-c2cccc(Cl)c2)o1	-2%[59 µM]	35%	-5%	nt	nt	-22%
OCCCc1nc2n(n1)C(c1ccccc1Cl)C=C(c1cccs1)N2 (centres undefined)	?	24%	-33%	9%	50µM*	-25%
CCOc1cc(-c2sc(Nc3cc(C)ccc3OC)n[n+]2-c2ccccc2)ccc1OC	-42%[12.7 µM]	-11%	56µM*	-24%	nt	56µM*
COc1ccc(C(=O)NCc2nnc(SCC(=O)Nc3nnc(C)s3)o2)cc1	35µM*	32%	-10%	?	?	0%
O=C(c1cccc(F)c1)N1CCC[C@@]2(CCN(c3ccccc3)C2)C1	6%[12.7 µM]	nt	nt	nt	-9%	nt
O=S(=O)(c1cccc2c(I)cccc12)N1CCCNCC1	?	nt	nt	nt	-23%	nt
CCS(=O)(=O)Nc1cccc(C2=NN(S(=O)(=O)c3ccccc3)C(c3ccco3)C2)c1 (centres undefined)	?	-22%	?	-7%	?	-30%
S=C(Nc1ccccc1)Nc1nccs1	27µM*!	-8%	?	-17%	?	-14%
CCn1c(=O)n(CC)c2cc(N3CCCC3)c(NC(=O)c3ccccc3)cc21	40µM*	1%	-29%	-2%	-8%	?
